# Assay outcomes: PubChem, several laboratories
# Peg3 prom inh: reduces Peg3 promoter-driven luciferase expression in HeLa. HeLa PEG-Prom luciferase reporter, luminescence, overnight. inhibition, % at 20 µM. 360,000 compounds, 1.7% hits. AID 588405;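 active = inhibition of at least 50% at 20 µM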
# KKLEB cytotox: CF airway cell cytotoxicity counter-screen; KKLEB CF airway cells viability, ATPlite luminescence, overnight; stronger effect = lower value; cells stimulated with P. aeruginosa culture filtrate; 360,000 compounds, 0.36% hits; activity change (cytotoxicity), % at 5 µM;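 active = corrected activity change at or below -50% at 5 µM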
# HIF-2a block: inhibitors of HIF-2a; AID 624352; 786-0 RCC cells HIF-2a reporter, luciferase luminescence, overnight; inhibition, % at 18.8 µM; 360,000 compounds, 0.72% hits;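 active = inhibition of the luminescence signal of 40% or more relative to plate controls, in a single-dose primary screen at 18.75 µM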
# TRPM1 prom inh: reduces MITF-dependent TRPM1 promoter luciferase signal; SK-MEL-5 TRPM1 promoter luciferase, 24 h; inhibition, % at 12.5 µM; 330,000 compounds, 0.83% hits;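 active = mean inhibition across replicates of 60% or more, whatever share of single replicates reaches that level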
# CF NFkB inh: cystic fibrosis NF-kB activation inhibition; KKLEB NF-kB-GFP reporter, PAF-induced, GFP fluorescence overnight; inhibition, % at 5 µM; 360,000 compounds, 0.86% hits; AID 588850;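 active = at least 50% inhibition at 5 µM, scaled per plate between neutral and stimulator controls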;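 note: PAF is a Pseudomonas aeruginosa culture filtrate used as stimulus; plate controls were PAF-stimulated DMSO wells for no effect and unstimulated DMSO wells for full effect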
# B2AR ag: activates human beta-2 adrenergic receptor causing internalization; P07550; Am2.2-beta2AR cells, FAP receptor internalization, flow cytometry; 340,000 compounds, 0.43% hits; response, % (concentration not given with the values);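 active = response above a set limit, near 3 SD of response in nonfluorescent compounds, cut at about 42% in these data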
# Target sequence (P07550 whole entry, looked up): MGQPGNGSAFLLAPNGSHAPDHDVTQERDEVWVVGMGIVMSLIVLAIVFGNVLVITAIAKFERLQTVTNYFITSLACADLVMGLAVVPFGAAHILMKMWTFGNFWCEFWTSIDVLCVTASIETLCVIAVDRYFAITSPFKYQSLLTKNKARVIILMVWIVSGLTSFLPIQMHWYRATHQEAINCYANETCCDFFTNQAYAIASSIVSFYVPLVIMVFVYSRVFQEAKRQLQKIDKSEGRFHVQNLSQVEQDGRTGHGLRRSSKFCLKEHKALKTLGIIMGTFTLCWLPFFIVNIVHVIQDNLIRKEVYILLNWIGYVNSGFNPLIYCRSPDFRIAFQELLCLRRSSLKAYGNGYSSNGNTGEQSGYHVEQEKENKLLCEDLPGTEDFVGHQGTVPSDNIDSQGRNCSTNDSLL
# An asterisk follows results filed as active; nt = no result given; ! = not confirmed by another sample. Compounds with a hit are over-represented: about 2.8% of the library has one in this group of screens.
SMILES,Peg3 prom inh,KKLEB cytotox,HIF-2a block,TRPM1 prom inh,CF NFkB inh,B2AR ag
Cc1noc(C)c1C(=O)N1CCC1(C)C(=O)NS(=O)(=O)c1ccc(Cl)cc1 (stereo unspecified),2,4,8,nt,16,nt
CC(=NNC(=S)SCc1ccccc1)c1ccccn1,94*,10,-154,45,29,3
COC(=O)C1=C(C)N(Cc2ccccc2)C(=NCc2cc(OC)c(OC)c(OC)c2)N[C@H]1c1ccc(Br)cc1,106*,-30,-4,55,40,28
COCCCN=C1NN=C(c2cc(C)n(Cc3ccco3)c2C)CS1,-73,-8,-68,38,22,22
COC(=O)c1cn(NC(=O)C2CCC(C)CC2)c(=O)c2ccccc12 (stereo unspecified),4,5,2,1,3,-7
COC(=O)COc1ccc(S(=O)(=O)N2CCCCCC2)cc1C,9,-9,18,-2,-8,15
CCC(C)Sc1cccc(-c2nc3ccc(C)cn3c2NCc2ccccc2)c1 (stereo unspecified),83*,3,-84,-12,10,16
O=C1[C@@H]2Cc3c([nH]c4ccccc34)C(c3cccc(Br)c3)N2C(=O)CN1C1CCN(Cc2ccccc2)CC1 (stereo partly specified),96*,-12,-28,17,17,38
Cc1ccc(C)c(NC(=O)CCC(=O)N/N=C/c2cc([N+](=O)[O-])ccc2O)c1,6,8,-1,12,-10,65*
Nc1ccc(C(=O)c2cccs2)cn1,-16,-4,-17,1,-10,-5
O=C1C=C(O)c2cccc(O)c2C1=O,14,-5,-2,22,-18,1
O=C(CCCN1C(=O)/C(=C/c2ccccc2)SC1=S)N1CCOCC1,8,-1,25,-16,-6,-2
Cc1ccc(-c2nn(-c3ccccc3)cc2/C=C/C(=O)O)o1,-36,-3,-21,-6,-6,-5
Cc1ccc(NC(=O)c2sc3nc(C)nc(N4CCN(c5ccccn5)CC4)c3c2C)c(C)c1,16,-12,15,-12,28,3
O=C1C(C2=NC(c3ccccn3)C3C(=O)N(c4ccc(Cl)cc4Cl)C(=O)C23)=C(O)c2ccccc21 (stereo unspecified),51*,-39,16,90*,53*,5
Cn1c(=O)c(C(=O)NNC(=O)c2cccc(Cl)c2)c(O)c2ccccc21,64*,-24,13,19,73*,77*
CC1(C(=O)Nc2ccc3c(c2)OCO3)CCN1C(=O)Cc1cccc2ccccc12 (stereo unspecified),-21,2,-28,nt,-2,nt
C=CCSC(=S)NC1CCS(=O)(=O)C1 (stereo unspecified),48,-7,31,69*,37,16
CSC1SCC2C(=O)N(C)C(C(C)C)C(=O)OCC(NC(=O)c3cnc4ccccc4n3)C(=O)NC(C)C(=O)N(C)C1C(=O)N(C)C(C(C)C)C(=O)OCC(NC(=O)c1cnc3ccccc3n1)C(=O)NC(C)C(=O)N2C (stereo unspecified),99*,-37,63*,46,96*,-11
COc1ccc(C2(c3ccc(OC)cc3)NC(=O)N(CC(=O)NC(C)C)C2=O)cc1,6,-9,8,-4,-6,18
CCOc1cc(/C=N/N=C/c2ccc(O)c(OCC)c2)ccc1O,28,-8,-6,14,2,-3
Cc1ccc(C(OCC(O)CNCc2ccc(F)cc2)c2ccccc2)cc1 (stereo unspecified),100*,-12,20,-8,16,4
Cc1ccc(Nc2nc(NCc3ccco3)c3ccccc3n2)cc1,106*,-40,-130,-21,32,29
OCCN(CCO)c1ccc2ccccc2c1,-10,-6,-2,15,-8,7
COC(=O)c1ccc(COc2ccc(/C=N/Nc3cccc(C(=O)O)c3)cc2)cc1,-159,-6,-86,-19,-5,14
SMILES,Peg3 prom inh,KKLEB cytotox,HIF-2a block,TRPM1 prom inh,CF NFkB inh,B2AR ag
NS(=O)(=O)c1ccc(N2N=C(c3ccccc3)CC2c2ccccc2Br)cc1 (stereo unspecified),33,-6,-3,-1,38,6
COc1cc(C#Cc2ccc3cc(C(C)(C)O)oc(=O)c3c2)cc(OC)c1,-76,5,-203,-54,-3,4
CC(=O)N(CN1C(=O)CCC1=O)c1ccc(Cl)c(Cl)c1,51*,15,16,30,-12,3
Cc1ccc(COc2cccc(/C=N/NC(=O)c3nnn(-c4nonc4N)c3C)c2)cc1,77*,-50,-132,4,59*,4
CCC(C)n1c(C)nc2c(c1=O)c1nc3ccccc3nc1n2CCC1=CCCCC1 (stereo unspecified),77*,0,-30,8,-28,16
CCCCNC(=O)C1(C)CCN1C(=O)c1sccc1C (stereo unspecified),-6,10,9,nt,9,nt
COc1ccc(/C=C2/CCc3ccccc3C2=O)cc1OC,-199,-7,-126,-18,23,14
CCCCNCC(O)(c1ccc(Cl)cc1)c1ccc(Cl)cc1,63*,-21,18,-16,18,16
CCOC(=O)C1(C)CCN1C(=O)COc1ccc(C(C)(C)C)cc1 (stereo unspecified),-9,2,-5,nt,-9,nt
COc1ccc(-c2nc3c(c(=O)[nH]c(=O)n3Cc3ccccc3)n2CCO)cc1,7,-2,15,3,4,-4
C[C@@H](NC(=O)[C@@H]1CCCN1C(=O)[C@@H]1CCCN1C(=O)c1ccccc1)c1ccccc1,nt,nt,12,nt,nt,nt
COc1ccc(-c2cc(=O)oc3c(C)c(O)c(CN(C)C)cc23)cc1,21,-5,19,1,55*,-14
COC(=O)c1ccc(COc2cccn3c(N(C)C(=O)CCC4CCCC4)c(C)nc23)cc1,23,-8,3,nt,10,nt
C=CCn1cnc2c(c1=O)c1nc3ccccc3nc1n2/N=C/c1cccc(OC)c1OC,61*,-1,-35,-36,-49,-8
O=c1c(Br)ccc(Br)cc1Br,95*,-94*,89*,102*,91*,70*
